# Activity calls are given as the source filed them.
# Key:
# [1] = tested on: Plasmodium falciparum Sir2 (PF13_0152, Sir2A); assay: Plasmodium falciparum Sir2A binding compounds – biochemical, small-molecule microarray, 635 nm fluorescence, primary screen (AID 1098); details: fluorescence 635 nm, higher = more signal;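 further: score merges spot fluorescence intensity with its signal-to-noise ratio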
# [2] = probe aDKK1 binding to arrayed compounds – biochemical, biotinylated probe, 635/667 nm fluorescence, primary screen (AID 1099); details: small-molecule microarray, higher = more signal;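 further: score merges 667nm spot fluorescence with signal to noise across triplicate slides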
# [3] = probe aCHRDL2 binding to arrayed compounds – biochemical, biotinylated probe, 635/667 nm fluorescence, primary screen (AID 1100); details: small-molecule microarray, higher = more signal
# [4] = change in splice reporter luminescence, either direction, cell-based, HEK293, spliceosome inhibition project, primary screen (AID 1101); details: HEK293 splicing luciferase reporter, 24 h, higher = more signal, called active from +8 up or from −8 down;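 further: HEK293 cells carrying a splicing-competent luciferase reporter gene; test concentration not given here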
# [5] = target: Fibroblast growth factor 10 (Homo sapiens) (UniProt O15520); assay: compounds binding fibroblast growth factor 10 – biochemical, small-molecule microarray, 635 nm fluorescence, primary screen (AID 1102); details: FGF10 binding, fluorescence 635 nm, higher = more signal
# Sequence of Fibroblast growth factor 10 (Homo sapiens) (O15520 whole entry, looked up): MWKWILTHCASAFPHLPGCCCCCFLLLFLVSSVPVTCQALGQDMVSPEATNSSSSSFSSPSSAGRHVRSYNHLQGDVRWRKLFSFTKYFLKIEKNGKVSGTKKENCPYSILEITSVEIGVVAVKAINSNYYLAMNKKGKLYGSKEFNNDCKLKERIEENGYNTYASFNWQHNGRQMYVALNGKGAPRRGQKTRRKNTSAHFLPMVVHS
# [6] = tested on: glycogen synthase kinase-3 (GSK3A per assay name; protocol says GSK3B); assay: compounds binding glycogen synthase kinase-3 – biochemical, small-molecule microarray, 635 nm fluorescence, GSK3A, primary screen (AID 1103); details: fluorescence 635 nm, higher = more signal; further: the record names both GSK3A and GSK3B
# [7] = target: Epidermal growth factor receptor (Homo sapiens) (UniProt P00533); assay: compounds binding epidermal growth factor receptor – biochemical, small-molecule microarray, 635 nm fluorescence, primary screen (AID 1104); details: EGFR binding, higher = more signal;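 further: score merges 667 nm emission intensity with spot signal to noise over triplicate slides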
# Sequence of Epidermal growth factor receptor (Homo sapiens) (P00533 whole entry, looked up): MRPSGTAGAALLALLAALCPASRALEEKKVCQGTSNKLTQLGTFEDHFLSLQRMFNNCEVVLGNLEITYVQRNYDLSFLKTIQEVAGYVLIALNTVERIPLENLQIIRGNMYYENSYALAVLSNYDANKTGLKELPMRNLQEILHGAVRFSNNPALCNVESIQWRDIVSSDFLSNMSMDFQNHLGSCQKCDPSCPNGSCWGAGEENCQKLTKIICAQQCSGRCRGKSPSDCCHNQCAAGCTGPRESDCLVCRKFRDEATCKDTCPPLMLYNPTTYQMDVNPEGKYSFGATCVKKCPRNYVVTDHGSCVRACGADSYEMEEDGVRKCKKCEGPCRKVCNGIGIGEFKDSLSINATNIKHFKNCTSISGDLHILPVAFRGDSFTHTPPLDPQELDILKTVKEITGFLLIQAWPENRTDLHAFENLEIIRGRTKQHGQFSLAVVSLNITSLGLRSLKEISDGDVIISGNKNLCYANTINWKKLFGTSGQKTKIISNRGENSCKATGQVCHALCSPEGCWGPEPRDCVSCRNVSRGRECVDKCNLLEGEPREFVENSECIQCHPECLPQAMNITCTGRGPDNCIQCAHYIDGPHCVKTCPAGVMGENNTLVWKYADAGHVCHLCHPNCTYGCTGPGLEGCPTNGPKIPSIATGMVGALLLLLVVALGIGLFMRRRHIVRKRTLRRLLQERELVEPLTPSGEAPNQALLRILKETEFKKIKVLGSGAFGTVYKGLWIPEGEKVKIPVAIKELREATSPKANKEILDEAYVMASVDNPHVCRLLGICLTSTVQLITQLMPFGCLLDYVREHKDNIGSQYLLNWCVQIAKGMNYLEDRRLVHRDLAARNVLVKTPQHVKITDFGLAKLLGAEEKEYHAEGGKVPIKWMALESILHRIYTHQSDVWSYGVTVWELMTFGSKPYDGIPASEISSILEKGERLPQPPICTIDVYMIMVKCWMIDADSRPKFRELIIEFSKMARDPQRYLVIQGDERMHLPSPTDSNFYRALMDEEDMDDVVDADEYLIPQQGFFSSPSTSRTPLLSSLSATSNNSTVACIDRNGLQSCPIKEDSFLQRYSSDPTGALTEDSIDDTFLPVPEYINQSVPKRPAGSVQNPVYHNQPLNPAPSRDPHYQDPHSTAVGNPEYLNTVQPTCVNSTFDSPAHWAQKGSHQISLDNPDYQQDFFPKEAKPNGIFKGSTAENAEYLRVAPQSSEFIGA
# [8] = target: Follistatin-related protein 3 (Homo sapiens) (UniProt O95633); assay: compounds binding follistatin-related protein 3 – biochemical, small-molecule microarray, 635 nm fluorescence, primary screen (AID 1105); details: FSTL3 binding, higher = more signal;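 further: score merges emission near 667 nm and signal to noise per printed spot across three slides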
# Sequence of Follistatin-related protein 3 (Homo sapiens) (O95633 whole entry, looked up): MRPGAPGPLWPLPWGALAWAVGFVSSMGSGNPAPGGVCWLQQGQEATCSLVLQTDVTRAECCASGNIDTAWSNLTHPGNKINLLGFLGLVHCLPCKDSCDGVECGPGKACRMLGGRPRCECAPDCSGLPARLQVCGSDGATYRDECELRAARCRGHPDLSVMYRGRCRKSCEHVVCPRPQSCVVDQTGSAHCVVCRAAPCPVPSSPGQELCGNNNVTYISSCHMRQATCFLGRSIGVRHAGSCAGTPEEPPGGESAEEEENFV
# [9] = target: Dickkopf-related protein 1 (Homo sapiens) (UniProt O94907); assay: small molecules binding DKK1 protein – biochemical, small-molecule microarray, 635 nm fluorescence scan, primary screen (AID 1106); details: higher = more signal;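 further: score merges emission near 667 nm with signal to noise over three replicate slides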
# Sequence of Dickkopf-related protein 1 (Homo sapiens) (O94907 whole entry, looked up): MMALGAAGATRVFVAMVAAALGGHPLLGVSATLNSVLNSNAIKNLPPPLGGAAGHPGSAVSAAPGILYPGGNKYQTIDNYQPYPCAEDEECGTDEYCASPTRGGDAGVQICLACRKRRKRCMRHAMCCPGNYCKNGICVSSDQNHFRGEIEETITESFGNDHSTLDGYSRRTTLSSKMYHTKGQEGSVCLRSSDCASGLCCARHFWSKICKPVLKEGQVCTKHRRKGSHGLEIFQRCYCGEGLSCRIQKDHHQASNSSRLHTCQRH
# [10] = tested on: Inhibin beta A chain (activin A); assay: small molecules binding activin A – biochemical, small-molecule microarray, 635 nm fluorescence scan, primary screen (AID 1107); details: INHBA, higher = more signal;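 further: mouse activin A protein probed at 4.33 µg/mL on printed slides; score merges bound-protein fluorescence near 667 nm with spot signal-to-noise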
# [11] = tested on: Human papillomavirus type 1a protein E7 (residues 44-93); assay: small molecules binding HPV E7 44-93 – biochemical, small-molecule microarray, residues 44-93, 635 nm fluorescence, primary screen (AID 1108); details: fluorescence 635 nm, higher = more signal;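 further: E7 fragment applied at 1 µg/mL in TBST for 1 h at 4 C; score combines spot fluorescence with its signal to noise ratio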
# [12] = hepatitis C replication reporter changes, two-sided – Huh7 cells, luciferase reporter, HCV replication inhibitor project, primary screen (AID 1109); details: Huh7 HCV replicon luciferase reporter, 48 h; higher = more signal;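 further: huh7 hepatoma cells harbouring a luciferase neomycin HCV replicon reporter; luciferase luminescence as measure of HCV replicon replication; test concentration not given here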
# [13] = target: Left-right determination factor 2 (Homo sapiens) (UniProt O00292); assay: small molecules binding LEFTY2 protein – biochemical, small-molecule microarray, 635 nm fluorescence scan, primary screen (AID 1110); details: higher = more signal
# Sequence of Left-right determination factor 2 (Homo sapiens) (O00292 whole entry, looked up): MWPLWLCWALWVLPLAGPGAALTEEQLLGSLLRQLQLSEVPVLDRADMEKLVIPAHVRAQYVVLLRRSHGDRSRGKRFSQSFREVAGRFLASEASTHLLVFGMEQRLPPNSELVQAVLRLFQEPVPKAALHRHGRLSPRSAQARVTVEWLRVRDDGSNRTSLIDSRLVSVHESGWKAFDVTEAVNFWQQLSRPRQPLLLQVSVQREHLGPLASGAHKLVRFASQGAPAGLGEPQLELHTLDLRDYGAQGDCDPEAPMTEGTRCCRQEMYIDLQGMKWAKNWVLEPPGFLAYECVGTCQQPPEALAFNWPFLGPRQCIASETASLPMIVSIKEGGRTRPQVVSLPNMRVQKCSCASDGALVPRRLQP
# [14] = target: Calmodulin-1 (Homo sapiens) (UniProt P0DP23); assay: small molecules binding calmodulin-1 with EGTA – biochemical, small-molecule microarray, Cy5-labelled CALM1, profiling panel (AID 1111); details: Cy5-CALM1 binding fluorescence, higher = more signal;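 further: labelled calmodulin applied in Tris saline Tween buffer holding calcium plus EGTA and DTT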
# [15] = target: Calmodulin-1 (Homo sapiens) (UniProt P0DP23); assay: small molecules binding Ca-loaded calmodulin-1 – biochemical, small-molecule microarray, Cy5-labelled CALM1, plus calcium, artefact control for SMM control-protein annotation, profiling panel (AID 1112); details: Cy5-CALM1 binding fluorescence, higher = more signal;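 further: score merges spot fluorescence with signal to noise from triplicate slides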
# [16] = probe aWnt5a binding to arrayed compounds – biochemical, biotinylated probe, 635/667 nm fluorescence, primary screen (AID 1113); details: small-molecule microarray, higher = more signal;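 further: score merges 667 nm fluorescence intensity with signal-to-noise per printed feature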
# [17] = probe aShh binding to arrayed compounds – biochemical, biotinylated probe, 635/667 nm fluorescence, primary screen (AID 1114); details: small-molecule microarray, higher = more signal;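 further: probe is biotin-labelled aShh protein from a stem cell growth factor screen; measures binding of labelled protein to compounds printed on the slide; score merges feature fluorescence at 667 nm with signal-to-noise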
# [18] = probe aNog binding to arrayed compounds – biochemical, biotinylated probe, 635/667 nm fluorescence, primary screen (AID 1115); details: small-molecule microarray, higher = more signal;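 further: probe is biotinylated aNog protein used at 0.15 µg/mL for 1 h at 4 C; z-score combines 667 nm fluorescence of each spot with its signal to noise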
# [19] = target: Torsin-1A-interacting protein 1 (Homo sapiens) (UniProt Q5JTV8); assay: compound microarray binding of lysate hLAP1 – cell lysate, small-molecule microarray, COS7 lysate, 635/667 nm fluorescence, primary screen (AID 1116); details: 635 nm fluorescence, higher = more signal
# Sequence of Torsin-1A-interacting protein 1 (Homo sapiens) (Q5JTV8 whole entry, looked up): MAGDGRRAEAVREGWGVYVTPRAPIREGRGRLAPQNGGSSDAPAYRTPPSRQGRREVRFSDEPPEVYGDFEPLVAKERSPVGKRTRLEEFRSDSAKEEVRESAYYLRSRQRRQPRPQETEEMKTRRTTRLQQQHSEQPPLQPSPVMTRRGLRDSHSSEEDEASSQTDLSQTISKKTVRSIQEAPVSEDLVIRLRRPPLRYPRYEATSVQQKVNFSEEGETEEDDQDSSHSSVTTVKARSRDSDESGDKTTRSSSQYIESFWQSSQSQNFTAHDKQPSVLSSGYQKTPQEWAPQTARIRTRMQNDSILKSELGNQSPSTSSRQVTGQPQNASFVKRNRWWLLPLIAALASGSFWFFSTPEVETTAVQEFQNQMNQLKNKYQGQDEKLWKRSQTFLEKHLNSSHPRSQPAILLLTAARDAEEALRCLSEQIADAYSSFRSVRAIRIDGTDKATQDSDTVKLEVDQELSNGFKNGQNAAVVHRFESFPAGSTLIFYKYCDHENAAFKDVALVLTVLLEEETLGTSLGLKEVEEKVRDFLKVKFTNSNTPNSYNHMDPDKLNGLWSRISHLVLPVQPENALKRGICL
# [20] = target: Alpha-bungarotoxin (Bungarus multicinctus) (UniProt P60615); assay: compounds binding labelled alpha-BTX control protein – biochemical, small-molecule microarray, Alexa647 label, 635/667 nm fluorescence, artefact control for SMM control protein annotation, profiling panel (AID 1117); details: alpha-BTX-A647 binding fluorescence, higher = more signal
# Sequence of Alpha-bungarotoxin (Bungarus multicinctus) (P60615 whole entry, looked up): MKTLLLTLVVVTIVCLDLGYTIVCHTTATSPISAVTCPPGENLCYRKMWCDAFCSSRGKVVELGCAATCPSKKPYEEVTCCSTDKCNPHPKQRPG
smiles,measurement,setting,value
COc1ccc([Si](C)(C)[C@@H]2[C@@H](CCn3cc([C@H](O)c4ccccc4)nn3)O[C@]3(C(=O)N(C)c4c(Br)cc(C)cc43)[C@H]2C)cc1,composite z-score,[1],-0.384
same,composite z-score,[2],0.041
same,composite z-score,[3],0.703
same,z-score,[4],-3.07 (inactive)
same,composite z-score,[5],0.0565
same,composite z-score,[6],-0.755
same,composite z-score,[7],-0.212
same,composite z-score,[8],-0.395
same,composite z-score,[9],-0.248
same,composite z-score,[10],0.206
same,composite z-score,[11],-1.29
same,z-score,[12],-4.23
same,composite z-score,[13],0.287
same,composite z-score,[14],-0.0327
same,composite z-score,[15],0.0747
same,composite z-score,[16],-0.157
same,composite z-score,[17],-0.0991
same,composite z-score,[18],-0.169
same,composite z-score,[19],0.184
same,composite z-score,[20],0.178
CO[C@H]1O[C@H](CO)[C@@H](OC(=O)Nc2ccccc2)[C@H](OC(=O)Nc2ccccc2-c2ccccc2)[C@H]1OC(=O)Nc1ccccc1-c1ccccc1,composite z-score,[1],1.79
same,composite z-score,[2],0.834
same,composite z-score,[3],0.91
same,z-score,[4],-2.83 (inactive)
same,composite z-score,[5],0.626
same,composite z-score,[6],1.31
same,composite z-score,[7],-0.165
same,composite z-score,[8],0.824
same,composite z-score,[9],0.482
same,composite z-score,[10],0.0315
same,composite z-score,[11],1.36
same,z-score,[12],-3.9
same,composite z-score,[13],0.152
same,composite z-score,[14],2.18
same,composite z-score,[15],0.438
same,composite z-score,[16],-0.0735
same,composite z-score,[17],0.366
same,composite z-score,[18],0.767
same,composite z-score,[19],2.08
same,composite z-score,[20],2.54
C=CCN1C(=O)[C@@]2(O[C@@H](CCO)[C@H]([Si](C)(C)c3ccc(OC)cc3)[C@H]2C)c2cc(N3C(=O)c4cccc5cccc3c45)ccc21,composite z-score,[1],1
same,composite z-score,[2],-0.0284
same,composite z-score,[3],0.392
same,z-score,[4],-3.45 (inactive)
same,composite z-score,[5],0.102
same,composite z-score,[6],0.307
same,composite z-score,[7],-0.232
same,composite z-score,[8],-0.189
same,composite z-score,[9],-0.4
same,composite z-score,[10],0.18
same,composite z-score,[11],0.515
same,z-score,[12],-5.15
same,composite z-score,[13],-0.144
same,composite z-score,[14],0.965
same,composite z-score,[15],0.734
same,composite z-score,[16],-0.176
same,composite z-score,[17],0.123
same,composite z-score,[18],0.272
same,composite z-score,[19],0.201
same,composite z-score,[20],1.21
CCCNC(=O)[C@@H]1c2ccccc2C(=O)N(Cc2cc(C(F)(F)F)cc(C(F)(F)F)c2)[C@H]1c1ccc(CO)cc1,composite z-score,[1],1.23
same,composite z-score,[2],0.829
same,composite z-score,[3],0.803
same,z-score,[4],-0.443 (inactive)
same,composite z-score,[5],0.238
same,composite z-score,[6],0.459
same,composite z-score,[7],-0.112
same,composite z-score,[8],0.268
same,composite z-score,[9],-0.196
same,composite z-score,[10],0.0686
same,composite z-score,[11],0.35
same,z-score,[12],-0.392
same,composite z-score,[13],-0.402
same,composite z-score,[14],0.394
same,composite z-score,[15],0.544
same,composite z-score,[16],-0.146
same,composite z-score,[17],0.188
same,composite z-score,[18],0.527
same,composite z-score,[19],0.238
same,composite z-score,[20],1.22
C[C@@H](OCc1ccccc1)C1NC(=O)[C@@]23C(=O)N[C@@H](Cc4ccccc4)C2[C@H](C)[C@@]2(C)O[C@H]2C3/C=C/C/C=C\CNC(=O)[C@@H]2CCCN2C1=O (stereo not given in full),composite z-score,[1],-0.381
same,composite z-score,[2],-0.308
same,composite z-score,[3],-0.39
same,z-score,[4],0.253 (inactive)
same,composite z-score,[5],0.097
same,composite z-score,[6],-0.616
same,composite z-score,[7],-0.324
same,composite z-score,[8],0.819
same,composite z-score,[9],0.34
same,composite z-score,[10],1.75
same,composite z-score,[11],-2.3
same,z-score,[12],-1.06
same,composite z-score,[13],-0.0437
same,composite z-score,[14],-1.46
same,composite z-score,[15],-1.23
same,composite z-score,[16],-0.197
same,composite z-score,[17],-0.138
same,composite z-score,[18],-0.247
same,composite z-score,[19],-0.417
same,composite z-score,[20],-0.236

# From PubChem BioAssay
